INS promoter inh – TRM-6 insulin promoter activity inhibition; TRM-6 cells (human fetal islet line), insulin promoter-eGFP reporter, imaging; reporter expression induced with tamoxifen; inhibition, % at 2 µM; actives 0.9% (n = 130,000);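 active means inhibition above the mean plus 3 SD, with well images judged a real hit on visual review, cut at about 60% in these data, passing the limit was not always enough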
NFkB transloc inh – blocks IL-1B driven NFkB nuclear translocation in HUVEC cells; actives 0.43% (n = 94,000); HUVEC IL-1B NFkB p65 nuclear translocation imaging; inhibition, % at 2 µM;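 active means inhibition above about 30% together with a positive call from visual inspection of the well image, limit read from the data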;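 further: nuclear over cytoplasmic p65 intensity ratio measured by imaging; 0% = IL-1B stimulated DMSO wells and 100% = unstimulated DMSO wells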
IL1B cytotox – HUVEC cytotoxicity counter-screen, IL-1B stimulated | HUVEC cell count loss, Hoechst imaging | cell count reduction, % at 2 µM | actives 0.41% (n = 94,000) | AID 845;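 active means cell count reduction more than 3 SD above the screen-wide mean, cut at about 70% in these data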;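 further: normalized per plate to untreated control cells as the no-loss baseline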
IL1B NFkB pot – enhances IL-1B driven NFkB nuclear translocation | HUVEC IL-1B NFkB p65 nuclear translocation imaging | activation, % at 2 µM | actives 0.3% (n = 94,000);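 active means activation above 40%, about the mean plus 3 SD, also judged a hit on visual image review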;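 further: percent activation is computed from the nuclear over cytoplasmic p65 intensity ratio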
The depositor's hits bear a star; · = not tested or not shown. This is a sample that favours compounds with a hit; in the whole collection about 1.4% have one here.

SMILES	INS promoter inh	NFkB transloc inh	IL1B cytotox	IL1B NFkB pot
CCN(CC)c1ccc(/C=N/Nc2nc(C)cc(=O)[nH]2)c(O)c1	85*	·	·	·
COc1ccc(C(=O)n2nc(-c3ccccc3)nc2N)cc1OC	61	14	-1	-14
Cc1ccc(-c2cn(-c3ccc(SC(F)F)cc3)c3[n+]2CCC3)cc1	-11	·	·	·
Cc1ccc(NC(=O)CN(C)Cc2nc3c(Br)cc(Br)cc3c(=O)[nH]2)cc1	-55	·	·	·
Cc1ccc(Nc2nnc(SCC(=O)Nc3ccc(S(=O)(=O)N4CCOCC4)cc3)s2)cc1	21	34*	84*	-34
Cc1cccc(C(=O)CC(=O)c2cc(Cl)ccc2O)c1	-17	10	6	-11
Cc1nn2c(C(F)(F)F)cc(-c3ccc(Cl)cc3)nc2c1C(=O)N1CCOCC1	79*	6	6	-6
Cc1ccc(-n2c(SCC(=O)N(C)C3CCS(=O)(=O)C3)nc3ccccc3c2=O)cc1 (stereo not given)	-33	·	·	·
CCN(CC)S(=O)(=O)c1ccc(NC(=O)C(OC)c2ccccc2)cc1 (stereo not given)	61	98*	90*	-98
COc1ccc(C(=O)Cn2c(NCCO)nc3ccccc32)cc1OC	87*	7	-7	-7
O=C(c1ccccc1Sc1c(Cl)cccc1[N+](=O)[O-])N1CCOCC1	13	·	·	·
COC(=O)c1cscc1NC(C)=O	75*	-11	5	11
COc1ccc(N2CCN(C(=O)CCCn3c(=O)[nH]c4cc(Cl)ccc4c3=O)CC2)cc1	74*	·	·	·
COc1ccc(CN2CCN(C(=O)CC(C)C)CC2)c2ccccc12	75*	-4	5	4
CC(=O)c1c(C)nc2ccccc2c1N	88*	-23	-7	23
CCOC(=O)c1nn(-c2cccc(OC)c2)c(-c2ccccc2)c1C(=O)c1ccccc1	20	-2	-12	2
O=S(=O)(NCc1cccnc1)c1ccc(Cl)s1	-6	59*	90*	-59
CCOC(=O)[C@H](CCc1ccccc1)N[C@@H](C)C(=O)N1CCC[C@H]1C(=O)O	67*	·	·	·
CCOc1ccccc1N(CC(=O)OC)S(C)(=O)=O	-14	98*	71*	-98
O=C(Nc1ccc2nc(-c3ccc4nc[nH]c4c3)[nH]c2c1)c1cccs1	50	0	-18	0
CCOC(=O)C1(C)C=C(Nc2ccccc2)C(=O)N1c1ccccc1 (stereo not given)	71*	·	·	·
COC(=O)C1=C(C)N(C)C(=O)NC1c1ccc(C)cc1 (stereo not given)	-13	1	-42	-1
CN(C)CCCOC(=O)c1ccccc1	-327	-5	12	5
Cc1ccc(C2(c3noc(CN4CCC(c5ccncc5)CC4)n3)CCCC2)cc1	0	·	·	·
CN(C)c1ccc(/C=C(\C#N)C(=O)Nc2nc3c(s2)CCN(Cc2ccccc2)C3)cc1	-75	-12	-7	12
SMILES	INS promoter inh	NFkB transloc inh	IL1B cytotox	IL1B NFkB pot
CCOC(=O)c1c(-n2cccc2)sc2c1CCCC2=O	-58	·	·	·
COc1ccc(N/N=C(/C#N)S(=O)(=O)c2nsc(C)c2C#N)cc1	-18	-4	-40	4
CC(C(=O)Nc1ncn[nH]1)N1C(=O)c2ccccc2C1=O (stereo not given)	38	-23	83*	23
O=C(Nc1nnc(CCS(=O)(=O)c2ccc(Br)cc2)s1)c1ccc([N+](=O)[O-])cc1	·	17	-16	-17
Cc1ccc(/C=C/C2=Cc3c(sc(NC(=O)CSc4n[nH]c(N)n4)c3C#N)C(C)(C)C2)o1	18	50*	-23	-50
Nc1c(C(=O)Nc2ccccc2)sc2nc(-c3ccco3)ccc12	80*	0	6	0
COC(=O)c1[nH]c2ccc(C)cc2c1NC(=O)CN1CCCc2ccccc21	-166	-12	-36	12
CC(C)=C1SC(N2CCN(c3ccc(Cl)cc3)CC2)=NC1=O	71*	·	·	·
Cc1ccc(NC(=O)COC(=O)CCC(=O)c2cccs2)cc1S(=O)(=O)N1CCOCC1	-4	-48	-18	48*
C/C(=N\NC(=S)NCc1ccccc1)c1ccc(C)o1	41	·	·	·
O=C1/C(=C/c2cccc(F)c2)CSc2sccc21	10	-16	13	16
CCc1nnc(SCC(=O)Nc2ccc3c(c2)OCO3)o1	68*	-6	-5	6
CCCCNC(=O)CCc1nc2cccnc2n1Cc1ccc(OC)cc1	83*	-5	5	5
CCCCN(C)C1=Nc2cccc3cccc1c23	75*	-2	-4	2
Cc1ccc(C)c(C(=O)Cn2ncc(Cl)c(Cl)c2=O)c1	-269	43*	15	-43
Cc1sc2ncn(CCC(=O)O)c(=O)c2c1C	-21	-3	-19	3
CCOC(=O)COc1ccc2c(c1)C(=O)CC1(CCN(C(C)=O)CC1)O2	·	2	-8	-2
CC1CCN(c2c(NCc3ccc(C(=O)N4CCc5ccccc54)cc3)c(=O)c2=O)CC1	·	-118	-3	118*
Cn1c(SCc2ccc(F)cc2)nnc1-c1cccs1	71*	4	7	-4
COc1ccc(CN2CCCCC2C(=O)Nc2ccc(OC)c(OC)c2)cc1OC (stereo not given)	·	-4	-25	3
Cc1ccc(NC2c3ncccc3C(=O)N2Cc2ccco2)c(C)c1 (stereo not given)	5	·	·	·
COCCn1nnnc1C(c1cccs1)N1CCN2CCCC2C1 (stereo not given)	15	·	·	·
CCNC(=O)CN(C1CCCCC1)S(C)(=O)=O	0	·	·	·
Cc1nc2ccc(NC(=O)N3CCOCC3)cc2s1	-14	51*	-39	-51
CCCCC1(CC(=O)OCC)C(=O)N(c2ccccc2)N(c2ccccc2)C1=O	-23	·	·	·
SMILES	INS promoter inh	NFkB transloc inh	IL1B cytotox	IL1B NFkB pot
COc1ccc(NC(=O)C2CCN(S(C)(=O)=O)CC2)cc1	-21	42*	-130	-43
O=C(NCc1ccco1)c1cc(=O)c2ccccc2o1	0	·	·	·
COc1ccccc1N(CC(=O)NCCSc1ccc(Cl)cc1)S(C)(=O)=O	-35	·	·	·
CCc1nc2cc([N+](=O)[O-])c([N+](=O)[O-])cc2[nH]1	75*	·	·	·
O=C(NCc1ccccc1)N[C@@H](Cc1c[nH]c2ccccc12)C(=O)O	75*	5	-32	-5
O=C1C2CCCN2C(c2ccccc2F)N1c1ccc(Cl)cc1 (stereo not given)	·	-11	-18	11
CCn1c(SCC(=O)NCc2cccs2)nnc1-c1ccncc1	-12	-25	2	25
CSc1nc(-c2ccc(Cl)cc2)nn1C(=O)c1ccccc1	79*	·	·	·
COc1ccc(CNC(=O)Cn2cncn2)cc1OC	89*	·	·	·
Cn1c(COc2ccc3ccccc3c2)nnc1SCC(=O)OC1CCCCC1	57	-41	51	41*
COc1ccc(-c2cc(-c3n[nH]c(=S)n3-c3cc(OC)ccc3OC)[nH]n2)cc1	7	·	·	·
CCc1cc2cc(C)cc(C)c2nc1SCC(=O)Nc1cc(C)on1	-118	·	·	·
CC1CC(C)CN(CCOc2cccc(Cl)c2Cl)C1 (stereo not given)	-93	·	·	·
N#Cc1c(NC(=S)NC(=O)c2ccccc2)sc2c1CCCC2	26	·	·	·
O=C1NC(=O)/C(=C\c2ccsc2)N1	72*	·	·	·
CCOc1cc(C)c(C(C)C)cc1S(=O)(=O)NCc1ccccn1	38	100*	85*	-100
CCc1cc2cc(C)cc(C)c2nc1SCC(=O)N1CCCC1	47	-33	95*	33

Screening data from PubChem.
